# Screening results deposited in PubChem by several laboratories.
# An excerpt weighted towards active compounds, which were near 5.7% of everything screened.
# MPTP block = blocks calcium-induced mitochondrial swelling. isolated mouse mitochondria, Ca2+ swelling absorbance, 30 min. inhibition, % at 10 µM. 360,000 tested, 1.4% active;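 active means inhibition of 50% or more, scaled per plate between neutral and stimulator controls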;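 further: 0% = DMSO wells given calcium and 100% = 1 mM EGTA wells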
# rCAG binder = molecules binding r(CAG) RNA repeats | r(CAG) RNA repeat, TO-PRO-1 dye displacement fluorescence | 370,000 tested, 1.3% active | inhibition, % at 3 µM;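 active means inhibition above the plate cutoff, the mean of all test compounds on that plate plus 3 SD, cut at about 35% in these data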;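 further: 0% = DMSO alone and 100% = 100 µM mitoxantrone as full dye displacement; higher means more dye released from RNA so lower well fluorescence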
# FAS-TE inh = inhibitors of human fatty acid synthase thioesterase domain. recombinant FAS-TE, OMFH fluorogenic substrate, fluorescence endpoint. inhibition, % at 15 µM. 360,000 tested, 0.67% active;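 active means compounds whose normalised, plate-corrected inhibition of enzyme fluorescence in the single-dose primary screen is 50% or more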;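 further: 0% = DMSO with enzyme and 100% = substrate without enzyme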
# Myeloid diff 2 = myeloid differentiation induction; ER-HoxA9 myeloid progenitors, lysozyme-GFP differentiation, flow cytometry; calls only at 10 µM; 360,000 tested, 1% active; AID 624256;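 active means normalized GFP-positive differentiation at or above the plate's own cutoff, the solvent-only control mean plus 3 SD; inconclusive means no clear call, values can overlap the other calls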;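 further: cells exposed to compound for four days before flow analysis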
# NR3A LBD binder = modulates the human NR3A ligand-binding domain; 340,000 tested, 2.5% active; Tm shift relative to glycine control, % at 25 µM; NR3A LBD differential scanning fluorimetry, Tm shift; 0% = protein alone, 100% = glycine-bound protein; AID 1259313;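 active means melting temperature shift of at least 10% of the positive control shift, at one fixed dose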
# * marks the source's active call; other numbers are inactive results; i = inactive; ? = inconclusive; · = no result given; + = active, no number.
SMILES,MPTP block,rCAG binder,FAS-TE inh,Myeloid diff 2,NR3A LBD binder
Cc1cc(C)n(-c2ccc(C(=O)Nc3ccc(S(=O)(=O)NCc4ccco4)cc3)cc2)n1,-2.2,4.0,10.0,i,17.2*
COc1cccc(CO[C@H]2C=C[C@@H](c3ccccc3)O[C@@H]2CO)c1,·,5.3,·,·,·
CC(=O)Nc1cccc(C(=O)OCC(=O)Nc2c(C)nn(-c3ccccc3)c2C)c1,-1.8,-3.6,-6.2,i,2.0
CC1=NN(c2nc(-c3ccc(F)cc3)cs2)C(=O)C1,2.4,·,-3.9,i,2.6
Cn1cnnc1SCC(=O)NC1CC1,0.2,2.0,-11.3,i,3.1
COCCN1Cc2cccc(C(=O)Nc3cccc(OC)c3)c2C1=O,-1.3,3.8,2.0,i,18.7*
O=C(COC(=O)c1ccc(Sc2ncn[nH]2)c([N+](=O)[O-])c1)Nc1cccc(Cl)c1F,·,20.8,·,·,·
COc1ccc(C(=O)CSc2nnc(-c3cccnc3)n2-c2ccc(C)cc2)cc1,·,2.5,·,·,·
COc1ccc(CC(=O)NC(=S)Nc2cccc(C)c2)cc1,-0.9,0.6,23.0,+,1.1
COc1ccccc1C(=O)NCCCNC(=O)c1ccccn1,0.6,-4.6,-6.4,i,-1.7
O=C(O)c1ccc(N2C(=O)/C(=C/c3ccc(-c4ccc([N+](=O)[O-])cc4)o3)C=C2c2ccccc2)cc1,28.3,·,28.1,+,6.9
Cc1ccc(S(=O)(=O)N2[C@@H](c3cccc(Cl)c3)C(C(=O)O)=CC[C@H]2c2cccc(C)c2)cc1,-0.4,9.7,25.8,i,2.7
CCN(CC(=O)Nc1c(F)cccc1F)C(=O)COc1ccc2c(c1)CCC2,-1.3,1.0,-2.6,i,2.5
N#CCCn1cc(/C=C2\NC(=S)N(c3ccccc3)C2=O)c(-c2ccc(F)cc2)n1,-0.2,19.4,4.4,i,10.0*
COCCNC(=O)Cn1cnc2sc(C)c(S(=O)(=O)N3CCC(C)CC3)c2c1=O,-0.3,-2.0,-5.5,i,-4.3
COc1ccc(NC(=O)C2Cc3c(-c4cccc(C(N)=O)c4)ccnc3O2)cc1 (stereo not given),-0.4,2.4,0.9,i,·
C=CCn1c(N/N=C/c2ccc(O)cc2)nc2ccccc2c1=O,2.1,4.0,6.7,i,11.7*
O=C(CCN1C(=O)C2CCCCC2C1=O)N1CCN(S(=O)(=O)c2c(F)cccc2F)CC1 (stereo not given),-0.9,-6.4,-3.9,i,-0.5
CC(C)CN1C(=O)[C@]2(CC(=O)N(C)C2c2ccccc2)c2cc(-n3cc(C4=CCCCC4)nn3)ccc21 (stereo not given in full),·,4.3,·,·,·
CCCC/C=C/C(NC(=O)CCc1ccccc1)c1ccccc1 (stereo not given),-0.4,-7.8,9.7,+,-2.8
O=C(Cn1cnnn1)OCC(=O)c1ccc(Cl)s1,0.5,27.4,-9.0,+,2.2
Cc1cc(C)nc(SCC(=O)N/N=C/c2cc(C)n(-c3ccccc3C)c2C)n1,3.0,1.7,-0.9,i,11.5*
CCc1cccc(OCC(=O)Nc2ccc(C)c(S(=O)(=O)N3CCCCCC3)c2)c1,-0.3,4.9,19.4,i,8.8
O=C(NC(=S)N(Cc1ccccc1)c1ccccn1)C1CC1,-0.6,-0.1,-7.8,i,17.5*
CCOC(=O)[C@@H]1CSCCS(=O)(=O)N1C(=O)[C@H](CCSC)NC(=O)OC(C)(C)C,·,-1.6,·,·,·
O=C(CN1C(=O)S/C(=C\C=C\c2ccccc2)C1=O)Nc1ccc(O)cc1,1.2,19.4,-2.3,i,14.9*
